Measured values reported in the OligoGym collection.

What follows are sequences tested against CCDC124 (assay: pooled miR-30 sensor sort-seq; sequence = guide strand). Conditions: shRNA.
Also: reference of the scale not given here.

Point of comparison: TTTCAGCTGCGACAGCCGCATG, sensor-assay potency score (higher = more potent) -1.52. Against it:
- TTGTTTGAGCCGCGGCAGCTGG — lower, -1.54
- TGAGCTTGGAGTCCTCCTCCTC — higher, -1.05

Each sequence was assayed against CCDC136 in the same assay as above. Conditions: shRNA.

Point of comparison: TTAAGTTCGCTTTCTTTCTCAT, sensor-assay potency score (higher = more potent) -0.0696. Against it:
- TTGTTGACTGACAGAGAGCCAA — lower, -0.719
- TTCTATTTCCTTAAGTTCGCTT — higher, 0.0212
- TTGCGGAATCCTCTGCTGCTTG — lower, -0.962
- TTCCTGACACTTGTTCTTCATG — lower, -1.21
- TAACAGGGAAATCTCCTCCCGT — lower, -0.529
- TAGAGAACGCAGCTCACCTTGG — lower, -0.542
- TTCATTTCCATTTCTGCACGGA — higher, -0.0377
- TTTCTGAAGTCTGAGACTCTGC — lower, -0.127
- TTTCTCATGCTCTAACAGGGAA — lower, -0.6
- TTACAAGGAACTCAGGTTCTTA — lower, -0.441
- TTCAAGTTCATTCTGCATCCGG — higher, 0.279

These sequences were tested against CCDC19 in the same assay as above. Conditions: shRNA.

Point of comparison: TTCTGTTTCATGATCTTCTTTC, sensor-assay potency score (higher = more potent) -0.0443. Against it:
- TTCTTTTTGGATCTGCTGCTTC — lower, -0.755
- TTGAGGATAATCTTGCTCATGT — higher, -0.0129
- TTAGCATTGAGGATAATCTTGC — higher, 0.12
- TTGGATCTGCTGCTTCTCCAGG — lower, -1.06
- TTGAAGGGTATGCTTATCTCGG — lower, -0.289
- TTCAATGCAGTACTTCTCGGGA — lower, -0.758
- TTTTCCTCTTGATCTCATCGAT — higher, 0.115
- TTTGATTCGCTCAAACTCCTCA — higher, 0.0568
- TTCTGCGCCACTCTCTGTCTGC — lower, -0.303
- TTTCCTCTTGATCTCATCGATG — lower, -0.984

What follows are sequences tested against CCDC47 in the same assay as above. Conditions: shRNA.

Point of comparison: TTCTAGATAATAACTCTCCCAG, sensor-assay potency score (higher = more potent) -0.381. Against it:
- TTGCCTTCTCTGTTGAGTCGGA — higher, -0.0399
- TTCTCTGTTGAGTCGGAACTTT — lower, -0.845
- TTTGCTAGAAGAAGTATCTGGT — higher, 0.978
- TTTTGCTAGAAGAAGTATCTGG — higher, 0.452
- TTGCACTTGATCACTCACTGGC — higher, 0.924
- TTTCATTTGCTTCTTTTCCAAC — lower, -1.25
- TAAAGTAAAGTTGCTCTCCAAA — lower, -1.24
- TTAAATGTAAACAACAGTGTCC — higher, 0.382
- TTCAGTAACAGAGTCTTCCATG — lower, -0.75
- TGCAGGAACATCAACAATCGTT — lower, -0.762
- TAAGTCTTGTCTCTTGAGGAAC — lower, -1.49
